This is an account of results in PubChem BioAssay AID590 (National Center for Advancing Translational Sciences (NCATS), 2007).

Among all 59,000 compounds or so, about 6,500 (11%) were called active. Another 15% or so got no clear call; they are omitted. Cut-off read from the data, not from the text of the source: active = max dye-equivalent concentration above about 10 nM; inconclusive = mostly about 1.1 nM to 9.6 nM; inactive = weaker than that. The list comes from a sample in which actives are over-represented; it also holds similar structures and randomly drawn compounds.

A short description of this assay: qHTS Assay for Spectroscopic Profiling in A350 Spectral Region. To be noted: Compound autofluorescence, 340/450 nm, Alexa 350 dye-equivalents; active compounds read high. An excerpt: NIH Molecular Libraries Screening Centers Network [MLSCN]
NIH Chemical Genomics Center [NCGC]
Occasionally, the artifactual effect may originate from the compounds own spectral or other biophysical properties which generally tend to track its assay concentration. Pre-screening/profiling the library with respect to the compounds spectral properties should help one exclude false positives early on. While the most informative fluorescent profiling data set is obtained by performing a full excitation and emission scan of each well by using a monochromator-based plate reader, such an approach is practical only on a very limited scale as scanning each well requires long time. An alternative approach, applied here, is to perform plate reader scans using selected excitation and emission wavelength pairs to generate a multidimensional relational database that correlates compound concentration and the respective relative fluorescence intensity at a given wavelength set. A standard curve of Alexa 350 (A 350) present on each plate as six-point concentration series, was used to compute a normalized fluorescence response, termed dye-equivalent concentration, for each compound at each concentration.
NCGC Assay Protocol Summary:
100 mM Tris buffer, pH 8.0
The wells in columns 1 through 4 of a Kalypsys polypropylene 1536-well compound plate were filled with standard solutions of fluorophore corresponding to the spectral region of interest. Solutions of A 350 were placed in the following wells: I1, J1: 3 mM, I2, J2: 300 uM, I3, J3: 30 uM, I4, J4: zero (DMSO), K1, L1: 3 uM, K2, L2: […], K3, L3: 300 nM, K4, L4: zero (DMSO).
Six uL of buffer were dispensed to 1536-well Greiner black plates. Compounds and dye standards (23 nL) were transferred via Kalypsys PinTool. The plates were incubated for 15 min at room temperature, and then read on ViewLux (Perkin-Elmer) High-throughput CCD imager using 340 nm and 450 nm excitation and emission filter set.
Keywords: NIH Roadmap, MLSCN, MLI, MLSMR, qHTS, NCGC, A350, A-350, Fluorescent Profiling.
In general terms: Quantitative high-throughput screening tests each substance at several concentrations.
On to `CCN(c1ccccc1)S(=O)(=O)c1cccc(C(=O)O)c1`, for which the max dye-equivalent concentration entry is “inactive”.

Consider `COc1ccc(CCN(C)CCN2C(=O)c3ccccc3C2=O)cc1OC`, for which the max dye-equivalent concentration result is “inactive”.

Consider `CCOC(=O)N1CCN(CC(=O)Nc2cc(C)nn2-c2nc3ccccc3s2)CC1`, for which the max dye-equivalent concentration entry was “inactive”.

For the molecule `O=C(CCC(=O)c1cccs1)NCc1ccccc1`, the max dye-equivalent concentration entry is “inactive”.

For the molecule `CC1(c2ccccc2Cl)NC(=O)N(CC(=O)NC(=O)NCc2ccco2)C1=O` (stereo not given), the max dye-equivalent concentration result was “inactive”.

As to `CCc1ccc2oc(-c3ccc(N)cc3)nc2c1`, the max dye-equivalent concentration was 140 nM (active).

In the case of `COCCn1nnnc1CN1CCC(NC(=O)Nc2cccc(OC)c2)CC1`, the max dye-equivalent concentration entry is “inactive”.

Take `CCOC(=O)C1=C(C)NC(C)=C(C(=O)OCC)C1c1ccccn1`: the max dye-equivalent concentration is 330 nM (active).

With `COc1cccc(-c2cc3nc4c(c(N5CCC6(CC5)OCCO6)n3n2)CCCC4)c1`, the max dye-equivalent concentration was 130 nM (active).

Turning to `CC(Sc1nncn1C)C(=O)Nc1ccccc1-c1ccccc1` (stereo not given), the max dye-equivalent concentration result is “inactive”.

In the case of `COc1ccc(-c2nc(SCC(=O)N3CCOCC3)n[nH]2)cc1`, the max dye-equivalent concentration result is “inactive”.

In the case of `Cc1c(NC(=O)C(C)OC(=O)c2cc3c4ccccc4n(C)c3s2)c(=O)n(-c2ccccc2)n1C` (stereo not given), the max dye-equivalent concentration is 170 nM (active).

Turning to `Cc1cc(C(=O)COC(=O)c2cccs2)c(C)n1-c1c(C)n(C)n(-c2ccccc2)c1=O`, the max dye-equivalent concentration entry was “inactive”.

Turning to `N#CNC1=NCN(CCc2ccccc2)CN1`, the max dye-equivalent concentration entry is “inactive”.

As for `Cc1cc(=O)oc(C)c1C(=O)Nc1cnc2ccccc2c1`, the max dye-equivalent concentration was 12 nM (active).

Take `COCCOC(=O)C1=C(C)NC(=O)CC1c1cc2c(cc1Br)OCO2` (stereo not given): the max dye-equivalent concentration entry was “inactive”.

On to `O=P(c1ccc2c(c1)OCCO2)(N1CCOCC1)N1CCOCC1`, for which the max dye-equivalent concentration entry is “inactive”.

Turning to `CS(=O)(=O)N1CCC[C@@]2(CCN(c3ccncc3)C2)C1`, the max dye-equivalent concentration entry was “inactive”.

Consider `Cn1c(=O)c2c(nc(N3CCCCCC3)n2CC(O)COc2ccc(Cl)cc2)n(C)c1=O` (stereo not given), for which the max dye-equivalent concentration is 49 nM (active).

On to `Cc1nc2cnc(Nc3ccccc3)nc2n(C[C@H]2CCCO2)c1=O`, for which the max dye-equivalent concentration entry is “inactive”.

`O=C(c1ccco1)N1CCC2(CC1)CN(c1ncccn1)C2`: the max dye-equivalent concentration entry was “inactive”.

Consider `CC(C)C(c1nnnn1C1CCCC1)N1CCN(c2ccccc2F)CC1` (stereo not given), for which the max dye-equivalent concentration entry was “inactive”.

For `CC(=O)NS(=O)(=O)c1ccccc1`, the max dye-equivalent concentration result was “inactive”.

Take `Cc1noc(NS(=O)(=O)c2ccc(N3CC(O)=C(c4ccccc4)C3=N)cc2)c1C`: the max dye-equivalent concentration entry is “inactive”.

For `COCCn1c(-c2ccc(OC)c(OC)c2)nc2ccccc21`, the max dye-equivalent concentration result is “inactive”.

Consider `CCOc1cc(N2CCOCC2)c(OCC)cc1NC(=O)COc1cccc2cccnc12`, for which the max dye-equivalent concentration was 19 nM (active).

On to `COC(=O)c1ccccc1NC(=O)Cn1nc(C(F)(F)F)c2c1CCC2`, for which the max dye-equivalent concentration entry is “inactive”.

In the case of `Cc1ccc(N2CCN(S(=O)(=O)N(C)C)CC2)cc1Cl`, the max dye-equivalent concentration entry is “inactive”.

On to `COc1ccc(-c2nnn(CC(=O)N(CCO)C(C(=O)NC3CCCC3)c3ccc(F)cc3)n2)cc1` (stereo not given), for which the max dye-equivalent concentration entry is “inactive”.

Turning to `Oc1cc2c(cc1O)CN(C(=S)NCCc1ccc(Cl)cc1)CCC2`, the max dye-equivalent concentration result was “inactive”.

As to `Cn1c(=S)c2[nH]c(SCCCc3ccccc3)nc2n(C)c1=O`, the max dye-equivalent concentration is 12 nM (active).

Take `O=C(Nc1ccccc1F)C1C2C=CC3(O2)C1C(=O)N(c1cccnc1)C3C(=O)NC1CCCCC1` (stereo not given): the max dye-equivalent concentration result is “inactive”.

As for `COc1ccc2[nH]c3ccc(OC)cc3c2c1`, the max dye-equivalent concentration was 150 nM (active).

As for `CC(=O)c1ccc(N2C(=NC(=O)C(C)C)SC3CS(=O)(=O)CC32)cc1` (stereo not given), the max dye-equivalent concentration entry is “inactive”.

As to `COc1ccccc1N1CCN(C(=O)CN(Cc2ccc(Cl)cc2)S(C)(=O)=O)CC1`, the max dye-equivalent concentration entry is “inactive”.

Turning to `CN(C)/C=C/c1c(C#N)c(=O)ncn1Cc1ccccc1`, the max dye-equivalent concentration result was “inactive”.

Regarding `CCOc1ccccc1Oc1cn[nH]c1-c1ccc(OC)cc1O`, the max dye-equivalent concentration result is “inactive”.

With `Cc1cc(Br)ccc1NC(=O)C1CCCO1` (stereo not given), the max dye-equivalent concentration result was “inactive”.

Regarding `CCN1CCCC1CNC(=O)Cn1cnc2ccc(S(=O)(=O)N3CCC(C)CC3)cc2c1=O` (stereo not given), the max dye-equivalent concentration result was “inactive”.

Take `Cc1cc(C(=O)OCC(=O)NCc2ccco2)c(C)n1-c1ccccc1`: the max dye-equivalent concentration result was “inactive”.

`CCC(C)Sc1nc2c(c(=O)[nH]c(=O)n2C)n1CC(O)COc1cccc2ccccc12` (stereo not given): the max dye-equivalent concentration result was “inactive”.

For `O=c1cc(CSc2ccc(Cl)cc2)nc(N2CCOCC2)[nH]1`, the max dye-equivalent concentration result is “inactive”.

For the molecule `O=C(Nc1ccccc1)Nc1ccccc1C(=O)NCc1ccco1`, the max dye-equivalent concentration result is “inactive”.

For `N#CC(C(=O)c1ccc(S(=O)(=O)N2CCCCCC2)cc1)c1nc2ccccc2[nH]1` (stereo not given), the max dye-equivalent concentration is 52 nM (active).

In the case of `Cn1c(C(=O)NCCN2CCc3ccccc3C2)cc2c(=O)[nH]c3ccccc3c21`, the max dye-equivalent concentration result is “inactive”.

As for `O=C(Nc1c(-c2ccccc2)nc2c(Br)cc(Br)cn12)c1ccco1`, the max dye-equivalent concentration result is “inactive”.

`COc1cccc(Cn2c(=O)c(CCc3ccccc3)nc3cnc(N(C)C)nc32)c1`: the max dye-equivalent concentration is 31 nM (active).

For `CCOC(=O)c1c(NC(=O)CSc2nnc(Cc3csc(N)n3)n2C)sc(C)c1C`, the max dye-equivalent concentration result was “inactive”.

Turning to `CCn1c(SCC(=O)Nc2nccs2)nnc1-c1ccncc1`, the max dye-equivalent concentration entry is “inactive”.

For `COc1ccc(NC(=O)c2c(C)oc3c2CCCC3)cc1`, the max dye-equivalent concentration entry is “inactive”.

For the molecule `O=C(CSc1nc2cc3c(cc2c(=O)n1CCC1=CCCCC1)OCO3)NCc1ccco1`, the max dye-equivalent concentration result was “inactive”.

Regarding `CCOc1ccccc1C1C(C(=O)OC)=CN(C)C=C1C(=O)OC`, the max dye-equivalent concentration was 13000 nM (active).

On to `O=C(CN1CCOCC1)N1CCCc2c1c(=O)oc1ccc(OCc3ccccc3)cc21`, for which the max dye-equivalent concentration is 41 nM (active).

As to `c1ccc(CCN2CCN=C2Cc2ccccc2)cc1`, the max dye-equivalent concentration result is “inactive”.

On to `Cc1cccc(N2CCN(C(c3ccccc3)c3nnnn3CC3CCCO3)CC2)c1C` (stereo not given), for which the max dye-equivalent concentration entry is “inactive”.
